# Source: paper PMC7862700, “An all-to-all approach to the identification of sequence-specific readers for epigenetic DNA modifications on cytosine”
# Columns and labels:
# Assay in all cases: DAPPL (digital affinity profiling via proximity ligation, sequencing); 10 mM Tris-HCl pH 7.5, 50 mM NaCl, 1 mM DTT, 4% glycerol, room temperature, 30 min; GST-TFs on glutathione beads, 16-mer random dsDNA library, 0.1% formaldehyde crosslink after washing; high values mean tight binding
# FLI1 = target: T1, FLI1 (Homo sapiens, UniProt Q01543 1-452); settings: protein: recombinant; tags: N-terminal GST; dsDNA, one strand shown
# T1 sequence: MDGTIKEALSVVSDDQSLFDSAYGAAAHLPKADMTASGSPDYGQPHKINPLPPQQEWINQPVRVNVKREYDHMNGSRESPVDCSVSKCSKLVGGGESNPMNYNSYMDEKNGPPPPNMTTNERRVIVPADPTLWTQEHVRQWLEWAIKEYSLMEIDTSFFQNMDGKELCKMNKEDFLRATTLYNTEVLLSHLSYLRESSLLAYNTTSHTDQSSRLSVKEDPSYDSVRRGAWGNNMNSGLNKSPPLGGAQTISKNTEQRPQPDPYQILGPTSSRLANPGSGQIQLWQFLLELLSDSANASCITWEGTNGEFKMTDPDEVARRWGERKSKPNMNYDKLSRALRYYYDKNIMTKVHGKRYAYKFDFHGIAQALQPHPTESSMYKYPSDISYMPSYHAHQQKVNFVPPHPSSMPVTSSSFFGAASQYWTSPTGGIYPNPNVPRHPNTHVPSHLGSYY
# Method in brief: (§1)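 Human transcription factors carrying a GST fusion were produced in yeast, bound to glutathione beads, tagged with DNA barcodes and pooled together with a tag-only sample. Each pool was held with 200 nmole of a random double-stranded 16-mer DNA library in Tris/NaCl/DTT/glycerol buffer for 30 min at room temperature, then washed, crosslinked in 0.1% formaldehyde, proximity-ligated with BsaI/T4 ligase (1 h, 37 °C), PCR-amplified and sequenced on an Illumina NextSeq500. Binding signal is the read frequency of each hexamer for a given factor divided by its frequency in the tag-only sample.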
# ELK1 = target: T2, ELK1 (Homo sapiens, UniProt P19419 1-428); settings: protein: recombinant; tags: N-terminal GST; dsDNA, one strand shown
# T2 sequence: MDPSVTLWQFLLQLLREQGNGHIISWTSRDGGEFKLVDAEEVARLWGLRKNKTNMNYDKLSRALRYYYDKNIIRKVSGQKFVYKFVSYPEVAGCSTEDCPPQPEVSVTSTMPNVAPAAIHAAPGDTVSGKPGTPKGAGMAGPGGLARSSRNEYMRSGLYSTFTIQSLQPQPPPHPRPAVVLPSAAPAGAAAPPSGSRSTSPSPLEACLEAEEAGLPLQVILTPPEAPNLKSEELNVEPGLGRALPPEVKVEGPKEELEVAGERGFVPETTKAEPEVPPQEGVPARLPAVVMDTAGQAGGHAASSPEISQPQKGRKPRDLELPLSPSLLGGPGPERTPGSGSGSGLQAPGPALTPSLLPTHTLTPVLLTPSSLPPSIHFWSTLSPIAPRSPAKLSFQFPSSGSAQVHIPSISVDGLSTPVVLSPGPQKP
# Method in brief: as §1
# GABPA = target: T3, GABPA (Homo sapiens, UniProt Q06546 1-454); settings: protein: recombinant; tags: N-terminal GST; dsDNA, one strand shown
# T3 sequence: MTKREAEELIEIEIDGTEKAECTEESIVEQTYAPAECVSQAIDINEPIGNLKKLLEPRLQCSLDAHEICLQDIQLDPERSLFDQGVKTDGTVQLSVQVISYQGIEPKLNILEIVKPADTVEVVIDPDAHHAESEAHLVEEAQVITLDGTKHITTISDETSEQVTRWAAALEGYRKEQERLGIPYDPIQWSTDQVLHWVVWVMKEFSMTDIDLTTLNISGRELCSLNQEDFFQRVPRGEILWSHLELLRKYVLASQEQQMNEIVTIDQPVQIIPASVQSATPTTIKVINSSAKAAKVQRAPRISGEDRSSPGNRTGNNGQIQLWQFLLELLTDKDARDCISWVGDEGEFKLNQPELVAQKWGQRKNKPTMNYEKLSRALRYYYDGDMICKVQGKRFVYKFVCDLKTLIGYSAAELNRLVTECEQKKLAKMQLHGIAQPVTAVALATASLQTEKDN
# Method in brief: as §1
# ERG = target: T4, ERG (Homo sapiens, UniProt P11308 1-479); settings: protein: recombinant; tags: N-terminal GST; dsDNA, one strand shown
# T4 sequence: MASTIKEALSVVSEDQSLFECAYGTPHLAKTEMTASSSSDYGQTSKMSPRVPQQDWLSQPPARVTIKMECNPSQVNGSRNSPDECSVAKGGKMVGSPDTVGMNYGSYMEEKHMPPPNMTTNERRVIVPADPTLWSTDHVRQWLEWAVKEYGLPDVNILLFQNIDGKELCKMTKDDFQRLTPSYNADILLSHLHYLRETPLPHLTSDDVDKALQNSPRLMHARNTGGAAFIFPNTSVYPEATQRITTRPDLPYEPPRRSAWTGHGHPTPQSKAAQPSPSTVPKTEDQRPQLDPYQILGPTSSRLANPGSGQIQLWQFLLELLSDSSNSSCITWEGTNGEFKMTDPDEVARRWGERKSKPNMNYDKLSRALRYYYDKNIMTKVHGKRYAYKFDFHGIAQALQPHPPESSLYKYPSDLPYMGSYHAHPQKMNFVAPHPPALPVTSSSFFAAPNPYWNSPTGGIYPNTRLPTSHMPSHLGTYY
# Method in brief: as §1
# ELF1 = ELF1 (Homo sapiens, UniProt P32519 1-619); settings: protein: recombinant; tags: N-terminal GST; dsDNA, one strand shown
# Sequence of ELF1 (P32519 whole entry): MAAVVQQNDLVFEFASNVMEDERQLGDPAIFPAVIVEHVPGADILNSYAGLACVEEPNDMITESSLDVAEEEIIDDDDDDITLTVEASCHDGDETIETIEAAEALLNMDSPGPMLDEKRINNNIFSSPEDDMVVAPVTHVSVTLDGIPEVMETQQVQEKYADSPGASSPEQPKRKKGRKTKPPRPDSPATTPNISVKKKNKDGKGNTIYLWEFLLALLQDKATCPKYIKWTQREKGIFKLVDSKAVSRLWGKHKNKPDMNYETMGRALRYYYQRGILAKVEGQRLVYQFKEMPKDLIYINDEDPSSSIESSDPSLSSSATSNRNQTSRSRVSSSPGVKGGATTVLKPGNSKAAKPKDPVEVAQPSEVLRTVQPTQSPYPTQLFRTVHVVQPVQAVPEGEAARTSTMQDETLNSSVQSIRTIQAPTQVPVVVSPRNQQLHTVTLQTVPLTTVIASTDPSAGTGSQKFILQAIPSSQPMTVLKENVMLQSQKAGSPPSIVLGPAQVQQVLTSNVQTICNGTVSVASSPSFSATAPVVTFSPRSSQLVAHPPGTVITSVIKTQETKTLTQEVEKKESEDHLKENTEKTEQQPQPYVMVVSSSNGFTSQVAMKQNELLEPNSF
# Method in brief: as §1
# EHF = target: T5, EHF (Homo sapiens, UniProt Q9NZC4 1-300); settings: protein: recombinant; tags: N-terminal GST; dsDNA, one strand shown
# T5 sequence: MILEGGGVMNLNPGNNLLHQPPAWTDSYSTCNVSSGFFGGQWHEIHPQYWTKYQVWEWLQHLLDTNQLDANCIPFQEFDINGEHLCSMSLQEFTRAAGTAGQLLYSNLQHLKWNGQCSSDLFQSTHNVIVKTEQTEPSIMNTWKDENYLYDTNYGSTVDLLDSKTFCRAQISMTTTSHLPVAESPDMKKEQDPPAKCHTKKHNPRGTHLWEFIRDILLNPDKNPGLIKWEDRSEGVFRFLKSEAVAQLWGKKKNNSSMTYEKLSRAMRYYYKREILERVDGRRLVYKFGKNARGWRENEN
# Method in brief: as §1
# SPI1 = SPI1 (Homo sapiens, UniProt P17947 1-270); settings: protein: recombinant; tags: N-terminal GST; dsDNA, one strand shown
# Method in brief: as §1
# SPIB = SPIB (Homo sapiens, UniProt Q01892 1-262); settings: protein: recombinant; tags: N-terminal GST; dsDNA, one strand shown
# Sequence of SPIB (Q01892 whole entry): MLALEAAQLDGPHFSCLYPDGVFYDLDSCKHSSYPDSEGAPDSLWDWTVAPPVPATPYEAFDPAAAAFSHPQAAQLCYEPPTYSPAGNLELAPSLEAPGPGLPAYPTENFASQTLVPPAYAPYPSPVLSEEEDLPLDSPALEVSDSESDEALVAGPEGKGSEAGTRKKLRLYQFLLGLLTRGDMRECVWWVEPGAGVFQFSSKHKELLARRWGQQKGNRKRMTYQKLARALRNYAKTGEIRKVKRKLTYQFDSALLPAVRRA
# Method in brief: as §1
# ELK3 = target: T6, ELK3 (Homo sapiens, UniProt P41970 1-407); settings: protein: recombinant; tags: N-terminal GST; dsDNA, one strand shown
# T6 sequence: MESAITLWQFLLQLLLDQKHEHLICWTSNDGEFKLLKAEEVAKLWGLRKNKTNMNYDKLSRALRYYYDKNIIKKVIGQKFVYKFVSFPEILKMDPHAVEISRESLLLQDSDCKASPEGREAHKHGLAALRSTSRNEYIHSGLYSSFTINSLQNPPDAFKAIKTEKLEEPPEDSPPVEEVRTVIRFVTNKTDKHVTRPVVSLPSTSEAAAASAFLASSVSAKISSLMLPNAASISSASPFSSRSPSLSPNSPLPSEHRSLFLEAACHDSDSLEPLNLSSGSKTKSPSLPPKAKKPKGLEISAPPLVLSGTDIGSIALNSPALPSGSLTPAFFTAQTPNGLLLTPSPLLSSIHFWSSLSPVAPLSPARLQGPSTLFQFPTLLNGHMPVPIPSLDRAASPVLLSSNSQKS
# Method in brief: as §1
# FEV = target: T7, FEV (Homo sapiens, UniProt Q99581 1-238); settings: protein: recombinant; tags: N-terminal GST; dsDNA, one strand shown
# T7 sequence: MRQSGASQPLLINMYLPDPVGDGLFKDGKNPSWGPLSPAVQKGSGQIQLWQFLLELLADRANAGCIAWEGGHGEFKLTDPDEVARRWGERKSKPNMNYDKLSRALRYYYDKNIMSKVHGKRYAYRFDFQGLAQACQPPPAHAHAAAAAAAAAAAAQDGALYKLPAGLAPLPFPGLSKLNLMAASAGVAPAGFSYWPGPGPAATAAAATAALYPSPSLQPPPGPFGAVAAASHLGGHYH
# Method in brief: as §1
# ETV5 = ETV5 (Homo sapiens, UniProt P41161 1-510); settings: protein: recombinant; tags: N-terminal GST; dsDNA, one strand shown
# Sequence of ETV5 (P41161 whole entry): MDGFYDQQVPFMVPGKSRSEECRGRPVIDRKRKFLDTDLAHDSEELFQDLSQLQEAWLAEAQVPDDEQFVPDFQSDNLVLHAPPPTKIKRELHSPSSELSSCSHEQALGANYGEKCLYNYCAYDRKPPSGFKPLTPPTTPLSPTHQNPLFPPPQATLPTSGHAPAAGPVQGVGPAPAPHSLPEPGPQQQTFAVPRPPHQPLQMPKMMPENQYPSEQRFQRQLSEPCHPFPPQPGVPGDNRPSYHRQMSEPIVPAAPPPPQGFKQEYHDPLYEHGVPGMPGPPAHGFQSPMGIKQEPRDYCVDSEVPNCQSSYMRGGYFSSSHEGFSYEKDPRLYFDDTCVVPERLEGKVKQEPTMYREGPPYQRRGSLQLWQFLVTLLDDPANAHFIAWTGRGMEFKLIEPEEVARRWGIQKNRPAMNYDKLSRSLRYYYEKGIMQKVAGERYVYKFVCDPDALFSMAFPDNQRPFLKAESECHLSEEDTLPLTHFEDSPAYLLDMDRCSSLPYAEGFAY
# Method in brief: as §1
# HSF1 = HSF1 (Homo sapiens, UniProt Q00613 1-529); settings: protein: recombinant; tags: N-terminal GST; chain copies: 3; dsDNA, one strand shown
# Sequence of HSF1 (Q00613 whole entry): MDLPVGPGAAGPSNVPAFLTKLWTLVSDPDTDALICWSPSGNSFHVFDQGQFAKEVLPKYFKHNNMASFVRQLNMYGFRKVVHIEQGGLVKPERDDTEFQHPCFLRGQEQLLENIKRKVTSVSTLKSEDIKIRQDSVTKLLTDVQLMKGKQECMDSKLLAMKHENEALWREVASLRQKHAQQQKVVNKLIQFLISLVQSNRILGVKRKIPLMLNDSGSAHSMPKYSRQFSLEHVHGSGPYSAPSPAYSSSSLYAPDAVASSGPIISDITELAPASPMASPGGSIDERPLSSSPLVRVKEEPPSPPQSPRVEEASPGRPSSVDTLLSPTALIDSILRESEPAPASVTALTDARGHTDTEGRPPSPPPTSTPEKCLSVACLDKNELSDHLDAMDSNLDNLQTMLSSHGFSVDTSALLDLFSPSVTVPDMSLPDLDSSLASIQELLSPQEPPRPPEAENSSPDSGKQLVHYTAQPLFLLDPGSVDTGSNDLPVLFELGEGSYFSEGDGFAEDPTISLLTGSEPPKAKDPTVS
# Method in brief: as §1
# SPIC = target: T8, SPIC (Homo sapiens, UniProt Q8N5J4 1-248); settings: protein: recombinant; tags: N-terminal GST; dsDNA, one strand shown
# T8 sequence: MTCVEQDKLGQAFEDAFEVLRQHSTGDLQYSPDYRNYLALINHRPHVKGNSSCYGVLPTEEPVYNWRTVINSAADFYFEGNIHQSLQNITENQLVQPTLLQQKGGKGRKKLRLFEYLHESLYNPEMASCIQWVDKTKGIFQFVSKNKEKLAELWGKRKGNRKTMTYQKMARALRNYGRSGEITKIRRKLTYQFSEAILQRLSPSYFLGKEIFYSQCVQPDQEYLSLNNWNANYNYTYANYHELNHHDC
# Method in brief: as §1
# ELF4 = ELF4 (Homo sapiens, UniProt Q99607 1-663); settings: protein: recombinant; tags: N-terminal GST; dsDNA, one strand shown
# Sequence of ELF4 (Q99607 whole entry): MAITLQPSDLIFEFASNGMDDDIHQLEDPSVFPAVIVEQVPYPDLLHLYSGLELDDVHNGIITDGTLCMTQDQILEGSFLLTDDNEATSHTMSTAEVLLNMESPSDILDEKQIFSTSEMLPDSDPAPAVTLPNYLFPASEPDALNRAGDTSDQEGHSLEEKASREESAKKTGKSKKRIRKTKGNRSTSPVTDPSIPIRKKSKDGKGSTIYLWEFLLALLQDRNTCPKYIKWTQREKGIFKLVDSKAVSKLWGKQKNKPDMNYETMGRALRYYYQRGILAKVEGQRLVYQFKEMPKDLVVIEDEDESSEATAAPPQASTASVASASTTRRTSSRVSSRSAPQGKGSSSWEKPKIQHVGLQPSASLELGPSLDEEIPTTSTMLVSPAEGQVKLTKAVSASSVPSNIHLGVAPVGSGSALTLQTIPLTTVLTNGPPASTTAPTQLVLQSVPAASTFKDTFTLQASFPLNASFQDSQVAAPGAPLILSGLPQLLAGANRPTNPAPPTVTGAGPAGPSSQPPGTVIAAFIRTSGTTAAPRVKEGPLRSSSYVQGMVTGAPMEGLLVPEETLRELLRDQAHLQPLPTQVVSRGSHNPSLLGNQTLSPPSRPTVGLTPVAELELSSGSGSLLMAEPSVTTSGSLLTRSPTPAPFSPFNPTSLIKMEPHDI
# Method in brief: as §1
# ELK4 = target: T9, ELK4 (Homo sapiens, UniProt P28324-2 1-405); settings: protein: recombinant; tags: N-terminal GST; dsDNA, one strand shown
# T9 sequence: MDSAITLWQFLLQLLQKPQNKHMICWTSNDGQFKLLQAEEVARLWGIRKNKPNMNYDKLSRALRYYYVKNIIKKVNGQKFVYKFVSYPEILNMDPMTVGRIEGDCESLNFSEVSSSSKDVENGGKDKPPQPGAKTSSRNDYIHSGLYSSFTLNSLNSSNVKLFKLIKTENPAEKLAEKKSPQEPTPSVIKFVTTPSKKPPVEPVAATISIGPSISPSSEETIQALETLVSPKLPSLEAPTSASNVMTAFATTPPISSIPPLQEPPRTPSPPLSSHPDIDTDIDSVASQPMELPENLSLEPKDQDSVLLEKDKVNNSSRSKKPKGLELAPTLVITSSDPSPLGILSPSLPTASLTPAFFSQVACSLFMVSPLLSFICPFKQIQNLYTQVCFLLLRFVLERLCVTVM
# Method in brief: as §1
# ETV2 = target: T10, ETV2 (Homo sapiens, UniProt O00321 1-342); settings: protein: recombinant; tags: N-terminal GST; dsDNA, one strand shown
# T10 sequence: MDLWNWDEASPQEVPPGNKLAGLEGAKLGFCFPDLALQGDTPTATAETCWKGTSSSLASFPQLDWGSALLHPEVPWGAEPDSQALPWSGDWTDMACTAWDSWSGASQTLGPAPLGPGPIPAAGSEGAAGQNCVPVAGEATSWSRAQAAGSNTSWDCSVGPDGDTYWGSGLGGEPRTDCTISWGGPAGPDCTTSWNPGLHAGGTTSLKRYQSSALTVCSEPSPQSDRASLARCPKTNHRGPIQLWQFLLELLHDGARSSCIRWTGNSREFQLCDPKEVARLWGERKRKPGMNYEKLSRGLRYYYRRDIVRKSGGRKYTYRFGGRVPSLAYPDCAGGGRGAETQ
# Method in brief: as §1
# ELF3 = target: T11, ELF3 (Homo sapiens, UniProt P78545 1-371); settings: protein: recombinant; tags: N-terminal GST; dsDNA, one strand shown
# T11 sequence: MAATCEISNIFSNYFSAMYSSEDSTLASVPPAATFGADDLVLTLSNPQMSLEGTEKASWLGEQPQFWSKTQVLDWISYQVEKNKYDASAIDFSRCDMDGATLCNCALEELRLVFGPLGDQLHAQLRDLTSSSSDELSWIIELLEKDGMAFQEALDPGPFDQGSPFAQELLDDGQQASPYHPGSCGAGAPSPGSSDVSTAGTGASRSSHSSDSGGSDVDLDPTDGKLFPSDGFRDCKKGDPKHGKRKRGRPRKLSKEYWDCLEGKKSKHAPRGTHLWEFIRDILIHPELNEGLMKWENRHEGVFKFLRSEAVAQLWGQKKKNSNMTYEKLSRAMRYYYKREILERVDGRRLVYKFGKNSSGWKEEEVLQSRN
# Method in brief: as §1
# CRX = CRX (Homo sapiens, UniProt O43186 1-299); settings: protein: recombinant; tags: N-terminal GST; dsDNA, one strand shown
# Sequence of CRX (O43186 whole entry): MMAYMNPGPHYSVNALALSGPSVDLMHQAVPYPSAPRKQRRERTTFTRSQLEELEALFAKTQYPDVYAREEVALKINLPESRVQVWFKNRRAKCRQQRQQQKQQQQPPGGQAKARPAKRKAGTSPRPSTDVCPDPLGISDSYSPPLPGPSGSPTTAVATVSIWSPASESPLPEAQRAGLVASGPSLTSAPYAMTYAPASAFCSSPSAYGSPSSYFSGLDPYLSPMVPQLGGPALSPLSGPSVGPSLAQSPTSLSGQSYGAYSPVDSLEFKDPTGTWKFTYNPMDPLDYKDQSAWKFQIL
# Method in brief: as §1
# ETV1 = ETV1 (Homo sapiens, UniProt P50549 1-477); settings: protein: recombinant; tags: N-terminal GST; dsDNA, one strand shown
# Sequence of ETV1 (P50549 whole entry): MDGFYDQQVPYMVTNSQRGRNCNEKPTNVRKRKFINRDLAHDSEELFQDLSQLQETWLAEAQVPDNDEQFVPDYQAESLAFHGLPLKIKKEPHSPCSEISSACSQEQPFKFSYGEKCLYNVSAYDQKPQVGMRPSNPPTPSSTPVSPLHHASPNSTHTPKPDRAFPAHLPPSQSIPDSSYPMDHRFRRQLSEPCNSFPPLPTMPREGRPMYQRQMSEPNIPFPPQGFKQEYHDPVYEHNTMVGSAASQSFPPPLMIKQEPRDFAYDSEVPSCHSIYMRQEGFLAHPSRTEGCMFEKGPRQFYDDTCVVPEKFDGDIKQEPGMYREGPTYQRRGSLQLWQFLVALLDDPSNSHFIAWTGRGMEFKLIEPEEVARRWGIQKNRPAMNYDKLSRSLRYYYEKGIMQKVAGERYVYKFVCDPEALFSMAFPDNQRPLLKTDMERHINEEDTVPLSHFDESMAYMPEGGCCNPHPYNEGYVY
# Method in brief: as §1
sequence,measurement,setting,value
AATTCT,binding signal,FLI1,"1.4 fold enrichment (6-mer frequency, TF over GST control)"
same,binding signal,ELK1,"1.22 fold enrichment (6-mer frequency, TF over GST control)"
same,binding signal,GABPA,"1.38 fold enrichment (6-mer frequency, TF over GST control)"
same,binding signal,ERG,"1.31 fold enrichment (6-mer frequency, TF over GST control)"
same,binding signal,ELF1,"1.32 fold enrichment (6-mer frequency, TF over GST control)"
same,binding signal,EHF,"1.28 fold enrichment (6-mer frequency, TF over GST control)"
same,binding signal,SPI1,"1.27 fold enrichment (6-mer frequency, TF over GST control)"
same,binding signal,SPIB,"1.39 fold enrichment (6-mer frequency, TF over GST control)"
same,binding signal,ELK3,"1.38 fold enrichment (6-mer frequency, TF over GST control)"
same,binding signal,FEV,"1.29 fold enrichment (6-mer frequency, TF over GST control)"
same,binding signal,ETV5,"1.28 fold enrichment (6-mer frequency, TF over GST control)"
same,binding signal,HSF1,"2.25 fold enrichment (6-mer frequency, TF over GST control)"
same,binding signal,SPIC,"1.3 fold enrichment (6-mer frequency, TF over GST control)"
same,binding signal,ELF4,"1.33 fold enrichment (6-mer frequency, TF over GST control)"
same,binding signal,ELK4,"1.29 fold enrichment (6-mer frequency, TF over GST control)"
same,binding signal,ETV2,"1.4 fold enrichment (6-mer frequency, TF over GST control)"
same,binding signal,ELF3,"1.25 fold enrichment (6-mer frequency, TF over GST control)"
same,binding signal,CRX,"1.79 fold enrichment (6-mer frequency, TF over GST control)"
same,binding signal,ETV1,"1.32 fold enrichment (6-mer frequency, TF over GST control)"
